Experiment [1] is described as follows: NCI Yeast Anticancer Drug Screen. Data for the rad50 strain (AID 155).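 Also: 0% = growth of vehicle-only cultures of the same strain.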 The settings on record: S. cerevisiae rad50 strain growth inhibition, stronger effect = higher value. The method, boiled down:
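Compounds were tested on a yeast strain with an engineered DNA damage repair alteration; the reported value is growth inhibition normalised to vehicle treatment.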

A short description of experiment [2]: NCI Yeast Anticancer Drug Screen. Data for the mec2-1 strain (AID 157). As to conditions: S. cerevisiae mec2-1 strain, stronger effect = higher value. The method, boiled down: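 Yeast mec2-1 mutant treated with compound. Readout: growth inhibition vs vehicle controls.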
Experiment [3] can be described thus: NCI Yeast Anticancer Drug Screen. Data for the sgs1 mgt1 strain (AID 161).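 Also: 0% = growth of cultures given vehicle only.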 As to conditions: S. cerevisiae sgs1 mgt1 strain, stronger effect = higher value. An outline of the steps:
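Test agents were incubated with a DNA-repair-mutant yeast strain. Growth was then read and compared against vehicle-treated controls.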

Experiment [4] in a line: NCI Yeast Anticancer Drug Screen. Data for the cln2 rad14 strain (AID 165).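 Also: 0% = growth equal to vehicle treated cultures.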 As to conditions: S. cerevisiae cln2 rad14 strain, stronger effect = higher value. An outline of the steps: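 cln2 rad14 yeast strain; compound exposure; growth inhibition read vs vehicle controls.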
Experiment [5] in a line: NCI Yeast Anticancer Drug Screen. Data for the bub3 strain (AID 167). The settings on record: S. cerevisiae bub3 mutant strain, stronger effect = higher value. The method, boiled down:
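Growth of a checkpoint-deficient yeast mutant is measured after compound exposure. Values represent inhibition relative to vehicle.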

A short description of experiment [6]: NCI Yeast Anticancer Drug Screen. Data for the mlh1 rad18 strain (AID 175). As to conditions: S. cerevisiae mlh1 rad18 strain growth inhibition, stronger effect = higher value. The method, boiled down:
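Yeast w/ defined DNA-repair lesions; compound exposure; growth vs vehicle controls → % inhibition.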

The mark [7] stands for this setting: at 5.0 µM (retest, dose inferred, filed as 0.5).
[8] abbreviates: at 50.0 µM (retest, dose inferred, filed as 5.0).

Several values for one entry are separate records, joined by “and”; a condition that tells them apart may be missing. Equal values may be shown once. Compounds without any hit were thinned out: in the full panel of roughly 79,000, 15% have a hit. A structure can be active in one record and inactive in another. Activity calls are given as the source filed them. Rule as the data show it: active = growth inhibition above about 70%; inactive = the rest.

As to `O=c1ccn(C2CC(O)C(COC(c3ccccc3)(c3ccccc3)c3ccccc3)O2)c(=O)[nH]1` (stereo not drawn), the growth inhibition in experiment [1] (setting [7]) is 1% (inactive) and 22% (inactive); in experiment [1] (setting [8]), 99% (active); in experiment [1] (at 50.0 µM), 49.5% (inactive) and 40.2% (inactive); in experiment [2] (setting [7]), 6% (inactive) and 7% (inactive); in experiment [2] (setting [8]) it was 100% (active) and 99% (active); in experiment [2] (at 50.0 µM) it was 98% (active) and 53% (inactive). The growth inhibition in experiment [3] (setting [7]) was -1% (inactive); in experiment [3] (setting [8]), 100% (active) and 54% (inactive); in experiment [3] (at 50.0 µM) it was 42.5% (inactive) and 52.7% (inactive); in experiment [4] (setting [7]), 8% (inactive) and 5% (inactive); in experiment [4] (setting [8]), 99% (active); in experiment [4] (at 50.0 µM), 97.7% (active) and 56% (inactive). Besides, the growth inhibition in experiment [5] (setting [7]) was 7% (inactive) and 1% (inactive); in experiment [5] (setting [8]), 99% (active) and 98% (active); in experiment [5] (at 50.0 µM) it was 99.5% (active) and 16.2% (inactive); in experiment [6] (setting [7]), 13% (inactive); in experiment [6] (setting [8]) it was 99% (active) and 98% (active); in experiment [6] (at 50.0 µM), 41.9% (inactive) and 51.7% (inactive).
As for `O=C(/C=C/c1cccnc1)c1ccccc1`, the growth inhibition in experiment [1] (setting [7]) is 2% (inactive); in experiment [1] (setting [8]) it was 48% (inactive); in experiment [1] (at 50.0 µM) it was 9.2% (inactive) and 25.8% (inactive); in experiment [2] (setting [7]), 0% (inactive); in experiment [2] (setting [8]) it was 67% (inactive); in experiment [2] (at 50.0 µM), -9.2% (inactive) and 41.6% (inactive). Besides, the growth inhibition is -1% (inactive) in experiment [3] (setting [7]); 65% (inactive) in experiment [3] (setting [8]); -15.7% (inactive) and 61.4% (inactive) in experiment [3] (at 50.0 µM); 5% (inactive) in experiment [4] (setting [7]); 14% (inactive) in experiment [4] (setting [8]); 15.1% (inactive) and 3.65% (inactive) in experiment [4] (at 50.0 µM). The growth inhibition is 0% (inactive) in experiment [5] (setting [7]); 40% (inactive) in experiment [5] (setting [8]); -10% (inactive) and 25.5% (inactive) in experiment [5] (at 50.0 µM); 4% (inactive) in experiment [6] (setting [7]); 36% (inactive) in experiment [6] (setting [8]); -21.9% (inactive) and 69.2% (inactive) in experiment [6] (at 50.0 µM).
For the compound `CC(=O)OCC1OC(n2c(C)c(C(C)=O)c(-c3ccco3)c(C#N)c2=S)C(OC(C)=O)C(OC(C)=O)C1OC(C)=O` (stereo not drawn), the growth inhibition is -7% (inactive) in experiment [1] (setting [7]); -3% (inactive) in experiment [1] (setting [8]); -9.45% (inactive) and 32.2% (inactive) in experiment [1] (at 50.0 µM); 2% (inactive) in experiment [2] (setting [7]); 1% (inactive) in experiment [2] (setting [8]); -26.9% (inactive) and 56.2% (inactive) in experiment [2] (at 50.0 µM). Also, the growth inhibition in experiment [3] (setting [7]) was 2% (inactive); in experiment [3] (setting [8]), 13% (inactive); in experiment [3] (at 50.0 µM), -4.95% (inactive) and 74.4% (active); in experiment [4] (setting [7]), 6% (inactive); in experiment [4] (setting [8]), 22% (inactive); in experiment [4] (at 50.0 µM) it was -13.6% (inactive) and 40.8% (inactive). In addition, the growth inhibition is -4% (inactive) in experiment [5] (setting [7]); 9% (inactive) in experiment [5] (setting [8]); -25.4% (inactive) and 42.4% (inactive) in experiment [5] (at 50.0 µM); -29% (inactive) in experiment [6] (setting [7]); 12% (inactive) in experiment [6] (setting [8]); 3.55% (inactive) and 45% (inactive) in experiment [6] (at 50.0 µM).
On to `c1ccc(C(c2ccccc2)n2ccnc2)cc1`, for which the growth inhibition was -95% (inactive) in experiment [1] (setting [7]); -13% (inactive) in experiment [1] (setting [8]); 76.2% (active) in experiment [1] (at 50.0 µM); -11% (inactive) in experiment [2] (setting [7]); 18% (inactive) in experiment [2] (setting [8]); 60% (inactive) in experiment [2] (at 50.0 µM). The growth inhibition in experiment [3] (setting [7]) is -23% (inactive); in experiment [3] (setting [8]), 37% (inactive); in experiment [3] (at 50.0 µM), 43.5% (inactive); in experiment [4] (setting [7]), -27% (inactive); in experiment [4] (setting [8]) it was -21% (inactive); in experiment [4] (at 50.0 µM), 66.6% (inactive). The growth inhibition in experiment [5] (setting [7]) is -57% (inactive); in experiment [5] (setting [8]) it was 2% (inactive); in experiment [5] (at 50.0 µM), 59.4% (inactive); in experiment [6] (setting [7]) it was -72% (inactive); in experiment [6] (setting [8]), 1% (inactive); in experiment [6] (at 50.0 µM) it was 80.7% (active).
With `COc1c(O)cc2oc3cc(O)c(CC=C(C)C)c(O)c3c(=O)c2c1CC=C(C)C`, the growth inhibition in experiment [1] (setting [7]) is 98% (active); in experiment [1] (setting [8]), 89% (active); in experiment [1] (at 50.0 µM), 86.8% (active) and 87.2% (active); in experiment [2] (setting [7]), 99% (active); in experiment [2] (setting [8]), 91% (active) and 93% (active); in experiment [2] (at 50.0 µM), 89.2% (active) and 90% (active). The growth inhibition in experiment [3] (setting [7]) was 99% (active); in experiment [3] (setting [8]), 89% (active); in experiment [3] (at 50.0 µM) it was 90.3% (active) and 89.4% (active); in experiment [4] (setting [7]) it was 51% (inactive) and 42% (inactive); in experiment [4] (setting [8]) it was 83% (active) and 86% (active); in experiment [4] (at 50.0 µM), 85.2% (active) and 86.2% (active). Also, the growth inhibition is 98% (active) in experiment [5] (setting [7]); 87% (active) and 86% (active) in experiment [5] (setting [8]); 86.1% (active) and 87% (active) in experiment [5] (at 50.0 µM); 99% (active) and 98% (active) in experiment [6] (setting [7]); 81% (active) and 87% (active) in experiment [6] (setting [8]); 87.2% (active) in experiment [6] (at 50.0 µM).
For the compound `O=S(O)CCCCSSCC(O)C(O)CSSCCCCS(=O)O` (stereo not drawn), the growth inhibition in experiment [1] (setting [7]) is -7% (inactive); in experiment [1] (setting [8]), 21% (inactive); in experiment [1] (at 50.0 µM), 49.4% (inactive); in experiment [2] (setting [7]) it was 12% (inactive); in experiment [2] (setting [8]) it was 44% (inactive); in experiment [2] (at 50.0 µM), 56.1% (inactive). For the same compound, the growth inhibition in experiment [3] (setting [7]) is 6% (inactive); in experiment [3] (setting [8]), 50% (inactive); in experiment [3] (at 50.0 µM), 78.8% (active); in experiment [4] (setting [7]) it was -10% (inactive); in experiment [4] (setting [8]), 24% (inactive); in experiment [4] (at 50.0 µM), 37% (inactive). In addition, the growth inhibition in experiment [5] (setting [7]) is 3% (inactive); in experiment [5] (setting [8]), 55% (inactive); in experiment [5] (at 50.0 µM), 57.5% (inactive); in experiment [6] (setting [7]), 3% (inactive); in experiment [6] (setting [8]), 33% (inactive); in experiment [6] (at 50.0 µM) it was 73% (active).

The record behind these values is PubChem BioAssay (NCI).
